# Screens (PubChem)
# Only some compounds are listed: those with a hit (about 9.3% of all), similar ones and a draw of the others.
# VACV Venus inh: inhibitors of vaccinia virus (Venus reporter) | Vaccinia virus Venus reporter expression, fluorescence | AID 720580 | 0.46% of 330,000 active | Potency, µM (top dose mostly 36.5 µM), for inactives: at the top dose activity change, negative = inhibition, usual class: inhibitors; calls by dose curve; tested in A549 cells; further: potency means the concentration at half of the fitted maximal effect; nearly all actives have a fitted effect of over 30% in size
# Vaccinia mCherry: vaccinia inhibition (mCherry reporter) | Vaccinia virus mCherry reporter infection, fluorescence | Potency, µM (series often up to 36.5 µM), for inactives: at the top dose activity change, negative = inhibition, hits mostly inhibitors | 0.63% of 310,000 active | AID 720579; calls by dose curve; tested in A549 cells; further: potency means the concentration at half of the fitted maximal effect; nearly all actives have a fitted effect of over 35% in size
# HCMV antiviral: inhibitors of human cytomegalovirus. HFF cells, HCMV-luciferase reporter, 72 h; stronger effect = lower value. 4.5% of 410,000 active. activity change, negative = inhibition, % at 57.5 µM; in the data active means activity change below about -60%; inconclusive means no clear call, values can overlap the other calls; inactive means above about -39%
#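 Two compound doses tested in HFFs infected with HCMV-luciferase, MOI 1 PFU/cell, 72 h at 37C. Lysate luminescence read with OneGlo; data normalized against buffer-only and 10uM Salinomycin inhibitor controls.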
# FMDV antiviral: blocks foot and mouth disease virus; FMDV antiviral cell-based qHTS; Potency, µM (doses to about 57.9 µM), without a hit: top-dose activity change, negative = inhibition, most hits filed as inhibitors; 1.2% of 410,000 active; AID 1159524; calls by dose curve; tested in HEK293T cells; further: read-out not given here; potency means the concentration at half of the fitted maximal effect; nearly all actives have a fitted effect of over 45% in size
# HCV inh: blocks hepatitis C virus; AID 651820; Potency, µM (highest dose often 41.8 µM), without a hit: at the highest dose activity change, negative = inhibition, most hits filed as inhibitors; Huh7.5.1 HCVcc-Cre infection, luciferase reporter, 44 h; 3.4% of 340,000 active; further: potency means the concentration at half of the fitted maximal effect
#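 Cells seeded at 1,000/well and cultured 4 h, then compounds added followed by HCVcc-Cre virus (~0.5 moi). After 44 h further culture, luciferase substrate was added, plates held 15 min at room temperature, and luminescence read for 15 sec.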
# Sm TGR inh: inhibitors of Schistosoma mansoni thioredoxin glutathione reductase; Q962Y6; purified TGR, DTNB reduction, TNB absorbance 405 nm; Potency, µM (highest dose often 114 µM), for inactives: at the top dose activity change, negative = inhibition, actives largely listed as inhibitors; 3% of 360,000 active; AID 485364; further: potency means the concentration at half of the fitted maximal effect; nearly all actives have a fitted effect of over 60% in size
#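 Kinetic colorimetric format: TGR-catalysed, NADPH-driven DTNB reduction monitored via TNB absorbance. Enzyme dispensed at 20 nM; compound exposure 15 min at room temperature before reaction start.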
# Numbers without * were called inactive; i = inactive; u = inconclusive; x = not tested or not shown; [ ] = remark or other dose. Unless noted, the call rests on the fitted dose curve; in most records, active means well fitted curve in the direction sought with a large enough effect; inconclusive means small, poorly fitted or top-dose-only effect, or another doubt; inactive means no such curve, though single readings can be large; an effect the other way counts as inactive or inconclusive. On the % scale 0 is the no-effect control and ±100 the full control effect.
SMILES,VACV Venus inh,Vaccinia mCherry,HCMV antiviral,FMDV antiviral,HCV inh,Sm TGR inh
CN(C)c1ccc(C=C2c3ccccc3-c3ccccc32)cc1,-11.9%,-22.3%,x,x,x,x
O=C(NC(Cc1ccccc1)C(=O)NC(Cc1ccccc1)C(=O)O)c1ccccc1 (stereo unspecified),-11.4%,0.8%,-24.3,-6.9%,-16.7%,28.2µM*
COCCNC(=S)NC(=O)c1ccc(C(C)(C)C)cc1,x,x,-34.9,12.5%,-5.3%,39.8µM*
C[n+]1c2n(c3ccccc31)N=C(c1ccc(-c3ccccc3)cc1)CS2,u,-24.4%,-98.7*,u,7.08µM*,14.2%
O=C1/C(=C/c2cccc([N+](=O)[O-])c2)CCc2ccccc21,-7.9%,-14.5%,-9.4,-17.6%,2.8%,3.9%
Cn1c(=S)[nH]c2cc(C(=O)N3CCN(Cc4cccs4)CC3)ccc2c1=O,-17.5%,-27.5%,x,x,x,x
CCc1ccccc1NC(=O)CN(C)C(=O)Cn1ncc(Cl)c(Cl)c1=O,u,u,-99.3*,35.5µM*,2.82µM*,u
Cc1ccc(SCCC(=O)NCCSCc2ccco2)cc1,-15.9%,-11.2%,-99.6*,-4.7%,9.4%,u
COc1ccc(N2CC(C(=O)N/N=C/c3c[nH]c4ccccc34)CC2=O)cc1 (stereo unspecified),-9.4%,i,-21.3,-22.6%,4.9%,6.3%
CCOC(=O)c1c(NC(=S)NC(C)=O)sc(C)c1C,-7.4%,-15.6%,-26.0,1.4%,-0.3%,-20.1%
CC(C)N1CC2=C(OC(N)=C(C#N)C2c2cccnc2)/C(=C/c2cccnc2)C1 (stereo unspecified),3.2%,-4.5%,7.3,-6.3%,17.3%,-19.8%
O=C(c1ccc(Br)o1)N1CCN(c2ccc3nnc(-c4ccccc4)n3n2)CC1,-24.0%,-18.2%,-72.3*,u,-19.1%,u
Cc1ccc(NC(=O)CN2c3cccc4cccc(c34)S2(=O)=O)cc1S(=O)(=O)N1CCOCC1,u,-8.8%,-28.9,-18.7%,11.2µM*,-2.5%
C=CCn1c(O)c(N=NC(=S)Nc2ccccc2C)c2cc(S(=O)(=O)N3CCOCC3)ccc21,-10.0%,-18.6%,-73.6*,-25.7%,u,0.0%
CCOC(=O)c1cc2c(=O)n3ccccc3nc2n(Cc2ccco2)c1=NC(=O)c1ccc(C)c(C)c1,-18.2%,i,1.7,-11.3%,x,-30.0%
O=C1CSc2ccc(S(=O)(=O)CCC(=O)NC3CCCCC3)cc2N1,x,x,0.0,-11.0%,12.8%,22.4µM*
CCC1(C)Cc2c(sc3[nH]c(=O)[nH]c(=O)c23)CS1 (stereo unspecified),4.9%,x,15.3,-9.5%,2.6%,u
Cc1ccc(CNC(=O)c2nnc(CS(=O)(=O)c3ccccc3)o2)cc1,-4.3%,i,25.5,-2.5%,2.1%,7.1%
O=C(CSc1ncccc1-c1nc2ccccc2[nH]1)NCc1ccco1,x,x,58.4,15.2%,17.2%,12.6µM*
O=C(CSc1nnc(SCc2ccccc2)s1)N/N=C/C=C\c1ccco1,x,x,u,1.6%,9.5%,31.6µM*
CCN1CC2=C(OC(N)=C(C#N)C2c2cccs2)/C(=C/c2cccs2)C1 (stereo unspecified),-19.6%,i,2.3,28.2µM*,22.4µM*,35.5µM*
COc1ccc(CCNC(=O)N2c3ccccc3Sc3ccccc32)cc1,u,u,u,17.8µM*,10µM*,x
CCC1CSC(Nc2ccc(C(=O)/C=C/c3cccc(C)c3)cc2)=N1 (stereo unspecified),x,x,-63.2*,-24.4%,u,10.2%
CC(=O)N1CC(=O)Nc2ccc(Br)cc2C1c1ccc(F)cc1 (stereo unspecified),x,x,x,-23.0%,0.4%,-10.8%
Cc1ccc2nc(CSc3nnc(NC(=O)CC(C)C)s3)cc(=O)n2c1,-16.4%,-10.7%,-38.2,-20.7%,x,5.3%
SMILES,VACV Venus inh,Vaccinia mCherry,HCMV antiviral,FMDV antiviral,HCV inh,Sm TGR inh
O=C(CCCN1C(=O)C(c2ccccc2)Oc2cccnc21)Nc1ccc(Br)cc1F (stereo unspecified),0.0%,-6.2%,-104.9*,-20.3%,x,-1.8%
Cc1cccc(C)c1-n1nnnc1C(c1ccnc2ccccc12)N(Cc1ccccc1)Cc1ccccc1 (stereo unspecified),-10.6%,-21.8%,-72.0*,-9.9%,x,x
Cc1ccc(C2C(C(=O)c3cc4ccccc4o3)=C(O)C(=O)N2CCN2CCOCC2)cc1 (stereo unspecified),x,x,-12.3,-6.3%,2.2%,31.6µM*
COc1cc(CNc2ccc(N3CCCC3)cc2)ccc1OCc1ccccc1F,12.8%,-2.4%,x,-4.4%,u,u
COCCNCC(=O)N1c2ccccc2Sc2ccccc21,-0.3%,-7.3%,14.2,-4.6%,-0.8%,0.0%
O=C(CCn1cnc2onc(-c3ccc(F)cc3)c2c1=O)Nc1ccc(F)c(Cl)c1,-25.2%,-26.7%,-67.3*,-29.6%,x,5.6%
CC(=O)Oc1ccc(N(C(C)=O)S(=O)(=O)c2cccs2)c2ccccc12,2.3%,-2.4%,-24.1,15.8µM*,x,u
COc1ccccc1-n1cnnc1SCC(=O)Nc1cccc(S(=O)(=O)N2CCCCC2)c1,x,x,-67.9*,x,9.3%,0.0%
COc1ccc(Cc2nnc(N/N=C/c3ccc(O)cc3)[nH]c2=O)cc1OC,u,1.12µM*,-99.7*,-24.6%,0.891µM*,-9.3%
CC(C)(C)n1ncc2c(=O)n(CC(=O)NCc3ccco3)cnc21,u,-24.4%,43.7,33.4%,u,44.7µM*
COc1ccc(-c2nc3c(c(=O)n(C)c(=O)n3C)n2CC2CC(c3ccccc3)=NO2)cc1OC (stereo unspecified),u,x,3.7,0.0%,5.62µM*,x
CCCCCCCOC(=O)C[N+](C)(C)CCOC1CC2CCC1(C)C2(C)C (stereo unspecified),u,i,-73.1*,35.5µM*,u,-2.9%
COc1c(C)cc(Br)cc1C(=O)Nc1ccc(Cc2ccncc2)cc1,-9.3%,-2.2%,-72.0*,u,u,-0.1%
O=C(/C=C/[C@H]1O[C@@H](n2ccc(=O)[nH]c2=O)[C@H](O)[C@@H]1O)NCC1CCCO1 (stereo partly specified),-5.4%,2.1%,-8.9,-15.7%,x,x
CC(=O)N1CCc2c(sc3c2c(=O)n(CCc2ccccc2)c(=O)n3CC(=O)Nc2ccccc2F)C1,8.0%,-4.8%,u,0.3%,x,2.3%
O=C(NCc1ccco1)c1ccc(Cn2c(=O)c3ccccc3n(Cc3ccc(Cl)cc3)c2=O)cc1,x,x,-14.5,-3.3%,11.2µM*,5.5%
c1ccc(-c2nc(-n3ccnc3)nc(-n3ccnc3)n2)cc1,x,x,u,u,u,-10.9%
O=C(NCCCn1ccnc1)c1nn2c(C(F)(F)F)cc(-c3ccccc3)nc2c1Cl,-29.1%,i,-20.5,-17.9%,10µM*,-9.8%
